Measurements reported in the supplement of paper PMC11006884.
Targets with a hit are over-represented here; the source holds about 6,500 in all. About 2% of all pairs of compound and target were hits.

These targets were tested with COC(=O)C#Cc1ccccc1 [methyl 3-phenylpropiolate] (assay: log2 ratio of iodoacetamide-alkyne labeling of the cysteine site, DMSO over compound (competition); higher = stronger covalent engagement of the cysteine by the compound, active = 1 or more). Details: 500 µM; treatment time 1 h; system: HEK293T cell lysate.
Summary of the method: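 Three replicates, each with duplicate channels, were prepared from HEK293T lysate (2 mg/mL) treated with vehicle or electrophile at 500 µM for 1 h at ambient temperature. Iodoacetamide alkyne was then applied for 1 h, and samples were clicked to sCIP-TMT reagents, pooled, trypsin-digested overnight at 37 °C, enriched on streptavidin, acid-eluted and analysed on Orbitrap Eclipse LC-MS/MS with FAIMS, with FragPipe quantification. The log2 competition ratio per cysteine is the mean control-channel divided by the mean compound-channel reporter intensity. Cysteines quantified in only one replicate were left out.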

Chain of UniProt O15164 (O15164 whole entry, looked up): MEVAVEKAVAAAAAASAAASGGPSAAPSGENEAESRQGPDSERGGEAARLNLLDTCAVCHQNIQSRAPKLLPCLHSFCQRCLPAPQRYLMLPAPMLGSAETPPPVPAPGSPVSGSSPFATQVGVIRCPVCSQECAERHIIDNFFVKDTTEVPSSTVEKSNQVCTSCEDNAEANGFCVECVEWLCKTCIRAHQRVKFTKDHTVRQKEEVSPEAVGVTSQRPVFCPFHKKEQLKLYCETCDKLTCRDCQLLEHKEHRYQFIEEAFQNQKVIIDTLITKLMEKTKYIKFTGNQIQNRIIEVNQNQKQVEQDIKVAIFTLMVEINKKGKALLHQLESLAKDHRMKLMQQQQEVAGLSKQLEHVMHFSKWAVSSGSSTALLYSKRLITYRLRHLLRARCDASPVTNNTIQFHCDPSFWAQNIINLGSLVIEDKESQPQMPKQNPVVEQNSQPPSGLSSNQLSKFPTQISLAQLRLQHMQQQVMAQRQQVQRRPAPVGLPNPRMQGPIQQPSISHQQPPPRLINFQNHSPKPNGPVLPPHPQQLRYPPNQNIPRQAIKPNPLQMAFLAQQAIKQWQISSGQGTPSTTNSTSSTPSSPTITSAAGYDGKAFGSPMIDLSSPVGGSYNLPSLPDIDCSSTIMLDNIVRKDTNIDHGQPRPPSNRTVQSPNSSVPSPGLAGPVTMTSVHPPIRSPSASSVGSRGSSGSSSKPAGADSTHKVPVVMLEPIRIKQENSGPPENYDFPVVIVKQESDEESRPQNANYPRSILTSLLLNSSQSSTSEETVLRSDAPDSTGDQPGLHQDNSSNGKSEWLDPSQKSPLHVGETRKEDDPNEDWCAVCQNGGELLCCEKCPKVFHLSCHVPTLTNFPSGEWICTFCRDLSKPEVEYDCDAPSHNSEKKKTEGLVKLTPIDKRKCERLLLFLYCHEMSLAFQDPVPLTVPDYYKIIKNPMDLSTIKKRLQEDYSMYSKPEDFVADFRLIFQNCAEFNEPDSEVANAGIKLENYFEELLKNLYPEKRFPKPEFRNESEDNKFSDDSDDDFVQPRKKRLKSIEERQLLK
Chain of UniProt O14545 (O14545 whole entry, looked up): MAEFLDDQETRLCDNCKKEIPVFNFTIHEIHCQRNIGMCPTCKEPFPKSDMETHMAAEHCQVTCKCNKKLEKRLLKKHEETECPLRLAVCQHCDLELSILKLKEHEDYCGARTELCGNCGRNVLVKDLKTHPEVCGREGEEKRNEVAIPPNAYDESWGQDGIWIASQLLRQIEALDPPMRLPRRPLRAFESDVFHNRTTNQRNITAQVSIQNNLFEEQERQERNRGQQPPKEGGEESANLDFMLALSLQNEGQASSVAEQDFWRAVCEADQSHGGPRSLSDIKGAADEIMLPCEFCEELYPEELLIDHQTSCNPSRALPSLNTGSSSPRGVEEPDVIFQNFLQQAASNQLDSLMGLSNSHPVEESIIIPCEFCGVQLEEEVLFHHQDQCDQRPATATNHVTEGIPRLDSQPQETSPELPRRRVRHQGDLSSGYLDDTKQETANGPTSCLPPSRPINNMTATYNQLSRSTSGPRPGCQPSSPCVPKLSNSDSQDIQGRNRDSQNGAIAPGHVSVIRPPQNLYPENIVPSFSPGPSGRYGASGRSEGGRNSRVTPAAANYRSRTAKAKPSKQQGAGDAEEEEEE
Chain of UniProt O00571 (O00571 whole entry, looked up): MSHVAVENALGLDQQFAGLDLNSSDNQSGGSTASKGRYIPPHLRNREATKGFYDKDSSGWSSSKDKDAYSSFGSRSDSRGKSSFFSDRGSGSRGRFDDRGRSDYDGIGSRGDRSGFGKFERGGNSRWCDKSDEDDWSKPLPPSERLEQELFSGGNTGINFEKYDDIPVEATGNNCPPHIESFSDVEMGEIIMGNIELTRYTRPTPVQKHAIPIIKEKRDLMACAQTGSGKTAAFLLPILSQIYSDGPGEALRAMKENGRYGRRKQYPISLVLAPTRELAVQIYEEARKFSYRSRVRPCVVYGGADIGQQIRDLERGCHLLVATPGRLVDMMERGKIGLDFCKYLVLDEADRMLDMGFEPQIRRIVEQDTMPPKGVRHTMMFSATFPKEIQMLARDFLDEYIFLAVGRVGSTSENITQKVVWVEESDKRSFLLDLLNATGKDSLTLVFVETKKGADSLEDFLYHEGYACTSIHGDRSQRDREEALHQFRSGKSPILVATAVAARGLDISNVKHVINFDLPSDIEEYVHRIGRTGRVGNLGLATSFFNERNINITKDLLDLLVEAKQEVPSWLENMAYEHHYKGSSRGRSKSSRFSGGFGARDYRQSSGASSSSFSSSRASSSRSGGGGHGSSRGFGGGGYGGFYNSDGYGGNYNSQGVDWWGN
Chain of UniProt O00411 (O00411 whole entry, looked up): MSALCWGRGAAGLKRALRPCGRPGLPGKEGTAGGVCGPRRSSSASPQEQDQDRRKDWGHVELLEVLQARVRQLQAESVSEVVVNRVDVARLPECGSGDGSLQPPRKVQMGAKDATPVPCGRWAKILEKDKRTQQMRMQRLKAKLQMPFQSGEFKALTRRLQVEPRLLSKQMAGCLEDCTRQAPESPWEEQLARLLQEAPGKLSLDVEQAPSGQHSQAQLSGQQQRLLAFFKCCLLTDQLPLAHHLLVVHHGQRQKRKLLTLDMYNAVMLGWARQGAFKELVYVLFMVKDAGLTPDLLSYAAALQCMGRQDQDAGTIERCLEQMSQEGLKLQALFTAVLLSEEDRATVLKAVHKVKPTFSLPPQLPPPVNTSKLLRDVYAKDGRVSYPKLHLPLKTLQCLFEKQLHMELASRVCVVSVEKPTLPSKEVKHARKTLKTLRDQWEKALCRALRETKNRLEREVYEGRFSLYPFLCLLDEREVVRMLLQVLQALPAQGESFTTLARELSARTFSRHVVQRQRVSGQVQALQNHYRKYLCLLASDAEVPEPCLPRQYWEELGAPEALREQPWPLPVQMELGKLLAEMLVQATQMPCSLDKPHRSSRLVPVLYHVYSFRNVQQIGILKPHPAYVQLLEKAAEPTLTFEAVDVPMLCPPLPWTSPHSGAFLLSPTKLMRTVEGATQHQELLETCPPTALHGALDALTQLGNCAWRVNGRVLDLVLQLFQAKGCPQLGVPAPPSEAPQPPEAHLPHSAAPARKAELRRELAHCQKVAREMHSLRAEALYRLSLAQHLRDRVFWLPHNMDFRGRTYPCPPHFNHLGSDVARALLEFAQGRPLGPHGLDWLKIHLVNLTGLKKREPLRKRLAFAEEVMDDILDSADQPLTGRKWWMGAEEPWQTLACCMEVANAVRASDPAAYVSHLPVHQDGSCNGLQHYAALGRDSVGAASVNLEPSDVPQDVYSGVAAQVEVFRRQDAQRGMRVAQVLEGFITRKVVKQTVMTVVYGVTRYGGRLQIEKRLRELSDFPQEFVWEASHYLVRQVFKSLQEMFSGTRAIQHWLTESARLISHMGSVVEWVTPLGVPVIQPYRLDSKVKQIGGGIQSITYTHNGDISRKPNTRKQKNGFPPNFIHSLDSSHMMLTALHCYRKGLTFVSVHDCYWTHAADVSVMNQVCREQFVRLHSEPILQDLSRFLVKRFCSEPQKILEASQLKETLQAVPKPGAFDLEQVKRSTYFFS
Chain of UniProt O43172 (O43172 whole entry, looked up): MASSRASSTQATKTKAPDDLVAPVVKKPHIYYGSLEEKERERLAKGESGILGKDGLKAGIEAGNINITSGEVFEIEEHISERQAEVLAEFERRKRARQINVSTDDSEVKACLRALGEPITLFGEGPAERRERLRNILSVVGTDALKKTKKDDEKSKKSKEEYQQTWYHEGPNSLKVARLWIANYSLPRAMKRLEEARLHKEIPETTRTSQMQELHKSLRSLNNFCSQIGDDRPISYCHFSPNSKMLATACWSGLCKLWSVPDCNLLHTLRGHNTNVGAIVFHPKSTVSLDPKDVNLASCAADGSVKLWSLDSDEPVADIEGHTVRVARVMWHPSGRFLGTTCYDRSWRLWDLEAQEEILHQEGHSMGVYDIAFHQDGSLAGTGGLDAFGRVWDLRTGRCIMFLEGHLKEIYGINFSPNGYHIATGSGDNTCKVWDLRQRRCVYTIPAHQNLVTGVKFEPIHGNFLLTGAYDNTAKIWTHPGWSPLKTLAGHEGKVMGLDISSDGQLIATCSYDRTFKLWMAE
Chain of UniProt O15381 (O15381 whole entry, looked up): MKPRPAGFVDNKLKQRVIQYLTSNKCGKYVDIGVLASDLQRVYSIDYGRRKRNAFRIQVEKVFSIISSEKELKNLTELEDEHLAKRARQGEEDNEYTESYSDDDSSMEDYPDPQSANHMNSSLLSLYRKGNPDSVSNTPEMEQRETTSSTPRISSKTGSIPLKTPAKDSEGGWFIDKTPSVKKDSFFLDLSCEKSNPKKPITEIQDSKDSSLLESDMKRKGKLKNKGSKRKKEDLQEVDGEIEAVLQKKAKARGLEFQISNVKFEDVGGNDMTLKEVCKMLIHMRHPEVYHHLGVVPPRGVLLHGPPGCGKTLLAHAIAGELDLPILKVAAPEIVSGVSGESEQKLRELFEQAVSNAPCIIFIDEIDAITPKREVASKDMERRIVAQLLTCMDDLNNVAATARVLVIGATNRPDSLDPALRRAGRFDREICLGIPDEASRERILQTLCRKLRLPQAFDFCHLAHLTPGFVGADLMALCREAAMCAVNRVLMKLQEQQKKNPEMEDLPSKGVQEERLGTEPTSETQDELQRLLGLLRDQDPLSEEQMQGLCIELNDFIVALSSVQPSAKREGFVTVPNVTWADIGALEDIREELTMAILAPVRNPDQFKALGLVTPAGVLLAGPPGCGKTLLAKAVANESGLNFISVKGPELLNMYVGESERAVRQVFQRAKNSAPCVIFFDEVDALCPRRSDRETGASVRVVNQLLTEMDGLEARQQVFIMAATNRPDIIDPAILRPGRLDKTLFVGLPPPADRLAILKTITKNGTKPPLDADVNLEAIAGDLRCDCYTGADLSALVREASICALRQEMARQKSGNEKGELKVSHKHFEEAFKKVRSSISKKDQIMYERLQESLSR

Target	log2 ratio of iodoacetamide-alkyne labeling
HEXIM1 C18 (UniProt O94992)	0.398 (inactive)
TRAFD1 C482 (UniProt O14545)	1.55 (active)
DNM1L C367 (UniProt O00429)	0.986 (inactive)
NVL C550 (UniProt O15381)	-0.302 (inactive)
RECQL5 C664 (UniProt O94762)	1.47 (active)
UniProt O00567_C52	0.482 (inactive)
TIPRL C87 (UniProt O75663)	1.32 (active)
CPD C582 (UniProt O75976)	0.145 (inactive)
TRIM24 C81 (UniProt O15164)	0.0661 (inactive)
DNM1L C361 (UniProt O00429)	0.736 (inactive)
APAF1 C115 (UniProt O14727)	0.288 (inactive)
DDX3X C128 (UniProt O00571)	0.406 (inactive)
NMT2 C104 (UniProt O60551)	0.453 (inactive)
HTATSF1 C471 (UniProt O43719)	1.14 (active)
PSMD11 C289 (UniProt O00231)	0.253 (inactive)
POLRMT C119 (UniProt O00411)	1.22 (active)
HEXIM1 C84 (UniProt O94992)	1.3 (active)
NUP155 C704 (UniProt O75694)	0.168 (inactive)
PMPCB C419 (UniProt O75439)	0.112 (inactive)
UniProt O75153_C153	0.605 (inactive)
PRKRA C106 (UniProt O75569)	1.07 (active)
PRPF4 C237 (UniProt O43172)	1.42 (active)
